BAZ2B inh – qHTS Assay for Inhibitors of BAZ2B; 360,000 tested, 4.4% active; AlphaScreen BAZ2B-H3K14Ac peptide displacement; Bromodomain adjacent to zinc finger domain protein 2B (Homo sapiens), Q9UIF8; Potency, µM (series often up to 114 µM), hits mostly inhibitors; also: nearly all actives have a fitted effect of over 60% in size
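Compounds, titrated to a top concentration of 110 uM, were incubated 30 min at room temperature with preformed BAZ2B/acetyl-K14 H3 peptide complex (50 nM each). Proximity signal was measured by AlphaScreen after 20 min with beads.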
G9a inh – qHTS Assay for Inhibitors of Histone Lysine Methyltransferase G9a; Potency, µM (titrated, usually from 102 µM), usual class: inhibitors; G9a H3K9 monomethylation, AlphaScreen, 2 h; 350,000 tested, 8.8% active; also: nearly all actives have a fitted effect of over 75% in size
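Using a bead-based AlphaScreen, monomethylated H3K9 product from 2 h room-temperature reactions (G9a 20 nM, peptide 500 nM, SAM 20 uM) was detected with 0.5 ug/mL rabbit anti-H3K9me1 antibody.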
Sfp PPTase inh – qHTS Assay for Inhibitors of Bacillus subtilis Sfp phosphopantetheinyl transferase (PPTase); 310,000 tested, 3.5% active; Biochemical Sfp PPTase activity, qHTS; Potency, µM, usual class: inhibitors; 4'-phosphopantetheinyl transferase ffp (Bacillus subtilis), Q9F4F7;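 also: the enzyme is Sfp with the accession as filed and its product quenches rhodamine fluorescence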
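Compounds were incubated with enzyme (final 15 nM) for 15 min at room temperature before substrate addition started the reaction. Fluorescence at 525 nm excitation, 598 nm emission was recorded immediately and after 30 minutes.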
JMJD2A Tudor inh – qHTS Assay for Inhibitors of JMJD2A-Tudor Domain. AlphaScreen JMJD2A-Tudor / H3K4me3 peptide binding. 390,000 tested, 4.4% active. Lysine-specific demethylase 4A (Homo sapiens), O75164. AID 504339, 2011. Potency, µM (titrated, usually from 114 µM), actives largely listed as inhibitors; also: nearly all actives have a fitted effect of over 50% in size
Target sequence (O75164 whole entry, looked up, the tested form may be a part): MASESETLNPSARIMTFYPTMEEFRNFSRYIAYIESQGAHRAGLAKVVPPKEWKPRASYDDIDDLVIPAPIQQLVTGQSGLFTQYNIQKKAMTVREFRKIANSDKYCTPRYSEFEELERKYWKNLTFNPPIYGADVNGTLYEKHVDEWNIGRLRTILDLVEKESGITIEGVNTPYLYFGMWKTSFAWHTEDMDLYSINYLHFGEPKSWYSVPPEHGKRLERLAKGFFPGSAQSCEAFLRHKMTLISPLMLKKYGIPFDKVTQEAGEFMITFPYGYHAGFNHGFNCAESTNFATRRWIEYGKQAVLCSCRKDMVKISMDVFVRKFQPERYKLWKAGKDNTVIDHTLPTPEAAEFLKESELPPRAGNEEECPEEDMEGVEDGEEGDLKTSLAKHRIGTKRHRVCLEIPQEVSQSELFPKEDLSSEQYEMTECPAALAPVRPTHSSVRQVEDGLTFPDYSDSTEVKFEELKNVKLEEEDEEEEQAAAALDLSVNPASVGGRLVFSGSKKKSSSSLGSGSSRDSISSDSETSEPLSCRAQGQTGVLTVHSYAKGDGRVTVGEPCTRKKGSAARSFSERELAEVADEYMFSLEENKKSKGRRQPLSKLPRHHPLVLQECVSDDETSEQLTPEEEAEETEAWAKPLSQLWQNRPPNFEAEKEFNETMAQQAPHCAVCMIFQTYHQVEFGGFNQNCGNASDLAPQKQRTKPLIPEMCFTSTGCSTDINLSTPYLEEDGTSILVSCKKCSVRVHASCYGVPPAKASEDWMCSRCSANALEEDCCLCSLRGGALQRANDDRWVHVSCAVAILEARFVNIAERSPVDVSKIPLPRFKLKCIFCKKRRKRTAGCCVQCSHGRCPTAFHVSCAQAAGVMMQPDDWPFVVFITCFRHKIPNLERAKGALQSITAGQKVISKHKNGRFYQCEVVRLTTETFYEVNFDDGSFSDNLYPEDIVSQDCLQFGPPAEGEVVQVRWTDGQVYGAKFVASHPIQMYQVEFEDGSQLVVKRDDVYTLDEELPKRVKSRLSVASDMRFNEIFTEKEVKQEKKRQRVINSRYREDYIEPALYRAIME
HP1b chromo inh – HTS for Inhibitors of HP1-beta Chromodomain Interactions with Methylated Histone Tails; 390,000 tested, 0.56% active; AlphaScreen HP1-beta / biotin-H3K9me3 peptide binding; AID 540317, 2011; Potency, µM (top dose mostly 114 µM), hits mostly inhibitors; Chromobox protein homolog 1 (Homo sapiens), P83916; also: nearly all actives have a fitted effect of over 70% in size
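Compound inhibition of the preformed complex between 50 nM HP1-beta and 50 nM biotinylated H3K9me3 peptide was read by AlphaScreen. Buffer was PBS pH 7.4 with 0.01% Tween-20. Incubations ran 30 min at room temperature, with 10 ug/mL donor/acceptor beads.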
Hits are given with their value; . = inactive; ? = inconclusive; / = no result shown; ! = not confirmed by another sample; [ ] = dose if it differs, or a comment. Most compounds without a hit are left out; they make up all but 12% or so of the library. Calls follow the shape of the dose curve; as a rule, active = well fitted curve in the direction sought with a large enough effect; inconclusive = small, poorly fitted or top-dose-only effect, or another doubt; inactive = no such curve, though single readings can be large; an effect the other way counts as inactive or inconclusive.

SMILES	BAZ2B inh	G9a inh	Sfp PPTase inh	JMJD2A Tudor inh	HP1b chromo inh
Cc1c(C(=O)Nc2cccc(C#N)c2)sc2nc3n(c(=O)c12)CCCCC3	50µM	?	/	.	.
COc1ccc(NC(=O)CSc2ccc(-c3cccs3)nn2)cc1	.	10µM	/	.	.
CC(C)(C)C(=O)NCC12C=CC(O1)C1C(=O)N(c3ccccc3)C(=O)C12 (stereo not given)	.	1.6µM	.	56µM	?
CCCCN(C(=O)c1cccc(-n2cccc2)c1)c1c(N)n(Cc2ccccc2)c(=O)[nH]c1=O	44.7µM	.[0.501 µM]	/	/	/
CCCn1c(-c2ccc(F)cc2)nc2c(NCCCN(CC)CC)nc(C)nc21	/	/	.	/	/
Cc1c(OCC(=O)N[C@@H](Cc2c[nH]c3ccccc23)C(=O)O)ccc2c1oc(=O)c1ccccc12	?	/	.	.	.
O=C(O)C1C2C=CC(CC2)C1C(=O)O (stereo not given)	50.1µM	44.7µM	39.8µM	.	79.4µM
COc1ccc(NC(=O)CN2C(=O)NC(c3ccccc3)(c3ccccc3)C2=O)cc1	.	.	.	.	.
CC1(C)CC23C(=O)CCC(O)C2(C)CCC13 (stereo not given)	/	/	.	/	/
CN(C)CCCN(C(=O)COc1ccccc1)c1nc2ccc(Cl)cc2s1	/	?	.	.	.
Cc1ccccc1OCC(=O)OCC(=O)NCCc1ccccc1	.	.[12.7 µM]	/	.	.
COc1ccc(NC(=O)CSc2nc3c(c(=O)[nH]2)CN(Cc2ccccc2)CC3)cc1Cl	.	.	/	.	.
COc1ccc(-c2n[nH]c(C)c2-c2cc(OC)ccc2O)cc1	.	?	39.8µM	.	.
Cc1c(Cl)cn2c(=O)cc(CN3CCN(c4ccccc4)CC3)nc2c1Cl	.	40µM	.	.[11.4 µM]	.
C/C(=C\c1ccccc1)CN(C)CCN(C)C	.	56µM	.	/	/
CC(C)NCC(O)COc1cccc2ccccc12 (stereo not given)	.	3.2µM!	.	.	.
CC1CCC(=NO)C(=NO)C1 (stereo not given)	/	/	/	.	.
Cn1c(=O)c2sccc2n2c(CCC(=O)N3CCN(c4ccc(F)cc4)CC3)nnc12	.	.	/	.	.
Cc1cc(C(=O)COC(=O)c2ccc(NC(=O)CC#N)cc2)c(C)n1C1CC1	.	?	/	.	.
FC(F)(F)c1ccc(N2CCOCC2)c(NC2=NCCCCC2)c1	?	50µM	.	.	.
CO[C@H]1COC(=O)[C@H](C)NC(=O)C/C=C\[C@@H](C)[C@@H](NS(=O)(=O)c2ccc(C)cc2)COC(=O)[C@H](OCc2ccccc2)/C=C\[C@@H]1C	/	/	.	/	/
CCN(C(=O)COC(=O)CCC(=O)c1ccccc1)c1c(N)n(Cc2ccccc2)c(=O)[nH]c1=O	.	.[12.7 µM]	/	.	.
CCc1ccc2occ(CC(=O)N(Cc3ccc(N(C)C)cc3)C3CCS(=O)(=O)C3)c2c1 (stereo not given)	20µM	12.6µM	/	39.8µM	?
O=C(NC(=S)Nc1ccccc1N1CCOCC1)c1sc2ccccc2c1Cl	.	?	.	.	.
O=C(COc1cccc2ccccc12)Nc1ccc(Cl)cc1C(=O)O	.	79µM	.	.	.
SMILES	BAZ2B inh	G9a inh	Sfp PPTase inh	JMJD2A Tudor inh	HP1b chromo inh
Oc1ccc(C2C=C(c3ccc(F)cc3)Nc3ncnn32)cc1 (stereo not given)	.	/	.	.	.
CCc1cc(C=NC2CCCCC2)c(O)s1	.	13µM	.	.	.
Cc1ccc(-c2ccc(/C=N/N=C3/NC(=O)C(CC(=O)O)S3)o2)c([N+](=O)[O-])c1 (stereo not given)	?	.[2.33 µM]	20µM	.	.
CCCC(=O)Nc1sc(Cc2ccccc2)c(C)c1C(N)=O	.	3.5µM	13µM	.	?
OC1OC[C@H](O)[C@H](O)[C@H]1O (stereo not given in full)	/	/	.	/	/
CC(C)CCOc1cccc(OCC(=O)Nc2ccncc2)c1	.	.	.	.	.
CCOc1ccc(C(=S)N2CCOCC2)cc1OC	.	?	.	.	.
Cc1cccc(C(=O)NCCNC(=O)c2cccc(C)c2)c1	.	.	.	.	.
Cc1[nH]c2ccccc2c1CCC(N)=O	.	.	.	.	.
COc1ccc(N2CCN(C(=O)C(C)(C)Oc3ccc(Cl)cc3)CC2)cc1	40µM	7.9µM	?	50µM	?
CCNc1ncc2nc(-c3ccc(Cl)cc3)c(=O)n(C[C@H]3CCCO3)c2n1	/	.[0.501 µM]	.	/	/
CCn1c(-c2cc(-c3cccc(OC)c3)nc3ccccc23)n[nH]c1=S	?	1.12µM	?	.	.
COCCNC(=O)CCCC(=O)NCCOC	.	.	.	25µM	.
COC(=O)Nc1cc(C(=O)c2ccc(Cl)cc2Cl)c[nH]1	?	50.1µM	.	?	.
NC(=O)Cc1nc2scc(-c3ccccc3)c2c(=O)[nH]1	.	14µM	79µM	.	.
CC(C)(C)N=C1NN=C(c2cc3ccccc3o2)CS1	?	40µM	.	.	.
CCOC(=O)C1=CNS(=O)(=O)NC1c1ccc(C(=O)OC)cc1 (stereo not given)	/	/	/	.	.
CC(C)[C@@H]1NC(=O)c2cc([N+](=O)[O-])cc(I)c2OCC[C@@H](C(N)=O)NC(=O)[C@H](CCC(=O)O)NC1=O	?	45µM	.	.	.
CCC(=O)c1ccc2c(c1)N(CCCN(C)C)c1ccccc1S2	/	14µM!	.	.	.
CCOC(=O)c1cccc(NC(=O)c2cc(CN3CCOCC3)on2)c1	.	.	/	.	.
COc1ccc(CN(C)C(=O)c2cccc(NS(=O)(=O)c3ccccc3)c2)c(OC)c1	.	.	.	.	.
CCOC(=O)C1CCN(Cc2nnnn2CCc2ccccc2)CC1	.	/	.	.	.
CCOc1ccccc1N1CCN(Cc2ccco2)CC1	50.1µM	.[12.7 µM]	.	3.55µM	?
